HIV TAR-Tat – TAR RNA-Tat peptide displacers, HIV-1, primary screen, biochemical, FRET, FAM/TAMRA-labeled Tat. HIV-1 TAR RNA, Tat peptide displacement FRET; active compounds read high. z-score (no concentration beside the values). 100,000 tested, 0.6% active. AID 1259389, 2018; active = z-score of 3 or more in at least 2 runs
CDC25B-CDK2 inh – primary biochemical HTRF screen for blockers of M-phase inducer phosphatase 2 binding to CDK2/cyclin A. HTRF CDC25B-CDK2/CyclinA binding, anti-His/anti-Flag; active compounds read high. z-score (test concentration not listed). 94,000 tested, 0.72% active. AID 1259370, 2018; in the data active = z-score above about 3.2
Active calls of the source: *; · = not tested or not shown. Rows were chosen to be rich in hits. Some 0.9% of all compounds tested hit in one or more screens of this group.

SMILES | HIV TAR-Tat | CDC25B-CDK2 inh
Cc1ccccc1C1CC(=O)N2CN(c3ccccc3F)CSC2=C1C#N (stereo not given) | -1.2 | 5.1*
CC(=O)N1c2ccc(S(=O)(=O)N3CCCC(C(=O)Nc4cccc(C)n4)C3)cc2CC1C (stereo not given) | -0.14 | ·
CCn1c(=O)/c(=C2\Sc3ccccc3N2C)s/c1=C\c1cccc[n+]1C | 1 | ·
CC(C)CNc1cc(N2CCOCC2)c2noc3c2c1C(=O)c1ccccc1-3 | -3.7 | 9.2*
CCCCNC(=O)C1Cc2cc(S(=O)(=O)N(CC)CC)ccc2N1C(C)=O (stereo not given) | 1.1 | ·
O=C(c1cnn2cc(Br)cnc12)N1CCCC1c1ccccc1F (stereo not given) | 1.6 | 0.63
O=C(CSc1n[nH]c(-c2ccco2)n1)c1ccc(Cl)cc1 | 17* | -2.2
Cc1ccc(C)c(CSc2nncn3c2cc2oc(C)cc23)c1 | -6.4 | ·
CSc1nc2c(c(=O)[nH]1)C(c1cccc(O)c1)CC(=O)N2 (stereo not given) | 2.8 | -2.4
CC(C)C(NS(=O)(=O)c1cccs1)C(=O)NCCN1CCCCC1 (stereo not given) | -0.6 | ·
CC1Sc2ccc(S(=O)(=O)N3CCc4ccccc43)cc2NC1=O (stereo not given) | 1.8 | ·
Cc1nc(-c2csc(S(=O)(=O)NCc3ccc(Cl)cc3)c2)no1 | 1.9 | ·
COCCn1c2c(c(=O)[nH]c1=O)C(c1ccc(SC)cc1)C1=C(N2)c2ccccc2C1=O (stereo not given) | -1.5 | -2.5
Cc1cc(O)c(C=O)c2c1C(=O)Oc1c(C)c(O)c3c(c1O2)C(O)OC3=O (stereo not given) | 4* | ·
CCn1c(C(=O)N2CCC(C(=O)NC3CC3)CC2)cc2sccc21 | -1.4 | 0.59
COc1cccc(-c2nc(=S)c3c([nH]2)Oc2c(cccc2OC)C3)c1O | 35* | 7.4
Cc1ccc(CNc2nc(NC3CCCC3)nc3c2cnn3C)cc1 | 0.88 | ·
COC(=O)c1sccc1NC(=O)c1cccs1 | · | 6.7*
COc1ccc(O)c(C2=NN3C(C2)c2ccccc2OC3c2cccs2)c1 (stereo not given) | -2.5 | -0.73
Cc1ccc(-c2nc(SCC(=O)Nc3ccc(C)c(C)c3)n3[nH]c(=O)cc3n2)cc1 | 19* | ·
Oc1cccc(Nc2nc(-c3cccnc3)cs2)c1 | 2.8 | -1.4
Cc1nnc2c(Oc3ccc(Cl)cc3)nc3ccccc3n12 | 0.92 | 16*
O=C(NCc1cccnc1)c1ccc(Cn2c(SCc3ccc(F)cc3)nc3cccnc32)cc1 | 3.7 | ·
COc1cc(C2CC(=O)N3CN(Cc4ccco4)CSC3=C2C#N)ccc1O (stereo not given) | -0.81 | 4.9*
Cc1c(-c2nc(-c3ccc4c(c3)OCO4)no2)nnn1-c1ccc(F)c(Cl)c1 | 0.84 | ·
SMILES | HIV TAR-Tat | CDC25B-CDK2 inh
O=C(Nc1cccnc1)c1ccc2cccc(O)c2n1 | 6.4* | ·
COc1cccc(-c2noc(N(C)Cc3ccccc3)n2)c1OC | 1.5 | ·
COc1cc(C2Nc3cccc4cccc(c34)N2)ccc1O | 7.3* | 0.77
Cc1cccc(N2CCN(c3cc(C(=O)O)c4cc(N)ccc4n3)CC2C)c1 (stereo not given) | 6.5* | ·
Cc1ccccc1-n1cc(-c2ccccc2)c2c(NCCN(C)C)ncnc21 | -0.92 | -1.4
COC(=O)c1cc(S(=O)(=O)N2CCN(C(c3ccc(F)cc3)c3ccc(F)cc3)CC2)cn1C | -0.06 | ·
CCOc1ccc(/C(O)=C2\C(=O)C(=O)N(CCN3CCOCC3)C2c2ccc(C(C)C)cc2)c(C)c1 (stereo not given) | 0.51 | -1
CCOC(=O)C1CCN(c2cc(NCCCN(C)C)c3c4c(onc24)-c2ccccc2C3=O)CC1 | 1.1 | -1.8
Cc1ccc(-c2csc(Nc3ccc(S(N)(=O)=O)cc3)n2)cc1 | 2 | -0.94
CC1(C(=O)NC2CCCC2)Cn2c(ccc2-c2ccco2)C(=O)N1Cc1ccco1 (stereo not given) | 3.7* | ·
COc1ccc(N2CSC3=C(C#N)C(c4ccc(OC)cc4OC)CC(=O)N3C2)cc1 (stereo not given) | -1.2 | 3.4*
O=C(CCc1nnc2ccc(NCc3ccc(F)cc3)nn12)NCC1CCCO1 (stereo not given) | 1.1 | ·
Cc1cc(S(=O)(=O)Nc2cc3c(cc2N2CCCCC2)n(C)c(=O)n3C)ccc1F | 1.4 | -2.4
COc1ccc2c(C(=O)O)cc(=O)[nH]c2c1 | -0.28 | -1.2
CSc1ccc(C2C(C#N)=C(N)Oc3c2ccc2ccccc32)cc1 (stereo not given) | -0.49 | -0.13
O=C1c2cccnc2C(=O)N1Cc1ccc(S(=O)(=O)Nc2cc(F)ccc2F)s1 | -0.17 | ·
COC(=O)c1ccc(C2NC(=O)NC(O)(C(F)(F)F)C2C(=O)c2ccc(F)cc2)cc1 (stereo not given) | · | 0.1
CC1CCN(CCCNS(=O)(=O)c2ccc3c(c2)CCCC(=O)N3)CC1 | 0.63 | ·
N#CC1=C2SCN(c3ccc(F)cc3)CN2C(=O)CC1c1cccs1 (stereo not given) | 0.54 | 6*
COc1ccccc1C1Oc2ccccc2C2CC(c3cccnc3)=NN21 (stereo not given) | 3.5* | -0.43
CCOc1c(Cl)cc(CNc2ncn[nH]2)cc1OC | -0.89 | -0.46
Oc1ccc(Cc2ccc(O)c3ncccc23)c2cccnc12 | 1.9 | -3.8
CCNc1cc(N2CCN(C(=O)c3ccco3)CC2)c2noc3c2c1C(=O)c1ccccc1-3 | 2.6 | -1.6
c1ccc2c(-c3ccncc3)c[nH]c2c1 | 0.71 | ·
O=c1cc(-c2cc(O)c(O)c([C@@H]3O[C@H](CO)[C@@H](O)[C@H](O)[C@H]3O)c2)oc2cc(O[C@@H]3O[C@H](CO)[C@@H](O)[C@H](O)[C@H]3O)cc(O)c12 | 25* | ·
SMILES | HIV TAR-Tat | CDC25B-CDK2 inh
Cc1cc(N2CCC(C)CC2)n2ncc(-c3ccc(F)cc3)c2n1 | 0.28 | -0.31
Cc1c2c(=O)n(-c3ccccc3)[nH]c2cc(=O)n1Cc1cccnc1 | 1.2 | 2
Brc1cccc(C2Nc3cccc4cccc(c34)N2)c1 | 1.6 | -0.96
O=C1CCCc2cc(S(=O)(=O)N3CCC(C(=O)N4CCc5ccccc5C4)CC3)ccc2N1 | 1.9 | ·
C=CCOc1ccc(-c2nn(-c3ccccc3)cc2C2NC(=O)NC(C)=C2C(=O)OCC)cc1C (stereo not given) | · | 0.87
O=C(NNc1cc(C(F)(F)F)nc2ccccc12)Nc1ccccc1 | · | 0.86
Cc1cc(C)c2c(=O)[nH]c(SCC(=O)c3ccc(O)c(O)c3)nc2n1 | 30* | -0.31
N[C@@H](Cc1ccc(O)c(O)c1)C(=O)O | 24* | 0.41
Cc1cccc(C)c1N1C(=O)N2CCCN2C1c1ccccc1 (stereo not given) | 1.6 | 0.65
CC1CC(C)CN(C(=O)Cn2cnc3c(nc4n3CCCCC4)c2=O)C1 (stereo not given) | -0.27 | ·
O=C1Nc2ccc(S(=O)(=O)Nc3ccc4oc5c(c4c3)CCCC5)c3cccc1c23 | 6.3* | -1.9
Cn1c(=O)c2c(SCC(=O)N3CCN(c4ccccc4)CC3)nc(C3CCCC3)nc2n(C)c1=O | 0.72 | ·

Screening results: PubChem BioAssay, Center for Chemical Genomics, University of Michigan
